Here are results for 62 compounds from PubChem BioAssay AID1851 (National Center for Advancing Translational Sciences (NCATS), 2009).

Several values for one entry are separate records, joined by “and”; a condition that tells them apart may be missing. Equal entries are not always repeated. About 4,000 (25%) of roughly 16,000 compounds were called active. About 26% were inconclusive and are not listed. Not all results are given here. A number with no mark means an inactive call. The call rests on the fitted dose curve; in most records, active means well fitted curve in the direction sought with a large enough effect; inconclusive means small, poorly fitted or top-dose-only effect, or effect the other way; inactive means no such curve, though single readings can be large or run the other way.
On the % scale 0 is the no-effect control and ±100 the full control effect.

For this assay, the target named is Cytochrome P450 2C9 (Homo sapiens) (UniProt P11712). Nature of the assay: Cytochrome panel assay with activity outcomes. Conditions: recombinant CYP, pro-luciferin dealkylation, luminescence, p450-cyp2c9; series mostly up to 57.1 µM.
Cytochrome P450 2C9 (Homo sapiens), sequence (P11712 whole entry, looked up): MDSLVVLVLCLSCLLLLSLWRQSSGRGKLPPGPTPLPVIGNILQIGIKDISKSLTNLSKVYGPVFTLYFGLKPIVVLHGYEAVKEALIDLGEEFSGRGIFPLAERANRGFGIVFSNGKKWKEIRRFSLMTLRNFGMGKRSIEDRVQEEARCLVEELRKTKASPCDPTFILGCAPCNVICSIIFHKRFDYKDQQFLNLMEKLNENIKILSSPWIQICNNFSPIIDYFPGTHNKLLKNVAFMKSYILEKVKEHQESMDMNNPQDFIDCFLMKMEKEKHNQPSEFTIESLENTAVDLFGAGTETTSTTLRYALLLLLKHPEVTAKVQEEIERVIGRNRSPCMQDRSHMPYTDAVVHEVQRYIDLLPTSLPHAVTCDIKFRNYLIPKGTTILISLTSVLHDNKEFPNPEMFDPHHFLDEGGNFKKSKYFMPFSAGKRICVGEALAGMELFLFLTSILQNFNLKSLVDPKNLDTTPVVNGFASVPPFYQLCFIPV
For `CC(C)(C)NC[C@H](O)c1cc(Cl)c(N)c(Cl)c1`, the activity, negative = inhibition is 21% [at 25.6 µM].
As for `CC[C@H]1CN2CCc3cc(OC)c(OC)cc3[C@H]2C[C@@H]1C[C@H]1NCCc2c1[nH]c1ccc(O)cc21`, the activity, negative = inhibition was 5.99% [at 11.4 µM].
The same measure, in the same setting: with `NC(N)=NS(=O)(=O)c1ccc(N)cc1` the entry was “inactive”; with `CCOC(=O)c1cncn1[C@H](C)c1ccccc1`, “inactive”; with `CC1=C(C)[N+](=O)C2(O)CCCCC2(C)N1[O-]` (configuration not stated), “inactive”.
As to `O=c1c(O)c(-c2cc(O)c(O)c(O)c2)oc2cc(O)cc(O)c12`, the AC50 is 12.6 µM (active) and 10 µM (active).
With `O=C1N[C@@]2(CN3CCC2CC3)C(=O)N1CN(Cc1ccccc1)c1ccccc1`, the activity, negative = inhibition is -7.38% [at 11.4 µM].
Same read-out and setting: then `NC(=O)CN1C[C@@H](O)CC1=O`, with “inactive”.
Same read-out and setting: then `Cc1cc[c]([Sb]2[O][C@H]([C@H](O)[C@H](O)C(=O)O)[C@@H](CO)[O]2)cc1`, with 14% [at 11.4 µM]; and `CCC1=C(C[C@H]2NCCc3ccccc32)C[C@@H]2c3cc(OC)c(OC)cc3CCN2C1`, with -10.7% [at 11.4 µM].
Same read-out and setting: then `O=C1CC[C@]2(O)[C@H]3Cc4ccc(O)c5c4[C@@]2(CCN3CC2CC2)[C@@H]1O5`, with “inactive”.
For the compound `CO[C@H]1C=C2CCN(C)[C@@H]2[C@@H]2c3cc4c(cc3C(=O)O[C@H]21)OCO4`, the activity, negative = inhibition result is “inactive”.
Same read-out and setting: then `CCCn1c(C)c(C(=O)c2cccc3ccccc23)c2ccccc21`, with “inactive”.
`CN1CC[C@@]23c4ccccc4N[C@H]1[C@]21CCN(C)[C@@H]3Nc2ccccc21`: the activity, negative = inhibition result is “inactive”.
Same read-out and setting: with `C[C@]12CC[C@@H]3C(=CCc4cc(O)ccc43)[C@@H]1CCC2=O` the entry was “inactive”; with `N[C@H](Cn1ccc(=O)[nH]c1=O)C(=O)O`, “inactive”.
`N[C@@H](Cc1cc(Br)c(O)c(Br)c1)C(=O)O`: the activity, negative = inhibition was -7.73% [at 11.4 µM].
Same read-out and setting: then `N[C@H](CCCCCP(=O)(O)O)C(=O)O`, with “inactive”.
Turning to `CC[n+]1c(/C=C/N(C)c2ccccc2)sc2ccc(Cl)cc21`, the activity, negative = inhibition result is “inactive”.
As for `CCCN(CCC)[C@H]1CCc2c(F)ccc(O)c2C1`, the activity, negative = inhibition result is “inactive”.
Same read-out and setting: then `COC(=O)[C@H]1[C@@H](c2ccccc2)[C@@]2(c3ccccc3)Oc3ccccc3[C@@]1(O)[C@@H]2O`, with -12.5% [at 11.4 µM]; and `CCCN1CCO[C@@H]2c3cc(O)ccc3OC[C@H]21`, with “inactive”.
Still for that read-out and setting: then `COc1ccc(NC(=O)NC2CC3CCCC(C2)N3Cc2ccccc2)cc1` (configuration not stated), with “inactive”.
Same read-out and setting: then `C[C@@H]1O[C@@H](O[C@H]2C[C@@H](O)[C@]3(CO)[C@@H]4[C@@H](O)C[C@]5(C)[C@H]([C@@H]6COC(=O)C6)CC[C@@]5(O)[C@H]4CC[C@@]3(O)C2)[C@H](O)[C@H](O)[C@@H]1O`, with “inactive”.
`O=c1[nH]c(=O)n([C@H]2C[C@H](O)[C@H](CO)O2)cc1/C=C\Br`: the activity, negative = inhibition entry was “inactive”.
The same measure, in the same setting: then `OC(c1ccccc1)(c1ccccc1)C1CCNCC1`, with “inactive”; and `CNC[C@H](O)c1ccc(OC(=O)C(C)(C)C)c(OC(=O)C(C)(C)C)c1`, with “inactive”; and `COc1ccc2c3c1O[C@@H]1C(=O)CC[C@@]4(O)[C@@H](C2)N(CC2CC2)CC[C@]314`, with “inactive”.
Still for that read-out and setting: then `COc1cc2c(cc1OC)[C@@]13CCN4C=C5CCO[C@H]6CC(=O)N2[C@@H]1[C@@H]6[C@H]5C[C@H]43`, with -3.46% [at 11.4 µM].
Consider `COC(=O)c1[nH]c2ccc(Br)cc2c1NC(=O)Oc1ccccc1`, for which the half-maximal activity concentration (AC50) is 8.91 µM (active).
With `O=C(O)[C@@H]1C[C@H]1[C@@H](NP(=O)(c1ccccc1)c1ccccc1)c1ccccc1`, the activity, negative = inhibition entry was “inactive”.
As for `CNC[C@H](O)c1ccc(O)cc1`, the activity, negative = inhibition entry is “inactive”.
The same measure, in the same setting: with `NS(=O)(=O)C[C-]1C=C[CH]([Sb-]([Cl])([Cl])([Cl])([Cl])[Cl])C=C1.c1ccncc1` (configuration not stated) the figure was 2.33% [at 11.4 µM]; with `c1ccc(N2CCCC3(CCNCC3)C2)cc1`, “inactive”.
Still for that read-out and setting: then `CC[N+](CC)(CCCNC1=CC(=O)C(NCCC[N+](CC)(CC)Cc2ccccc2)=CC1=O)Cc1ccccc1`, with “inactive”; and `C[N+]1(C)CCc2cc3c(cc2[C@@H]1[C@@H]1OC(=O)c2c1ccc1c2OCO1)OCO3`, with “inactive”.
In the case of `COC(=O)C1=Nc2ccccc2/C1=C\c1c(O)n(-c2ccc(OC)cc2)c(=O)[nH]c1=O`, the AC50 is 1.26 µM (active).
The same measure, in the same setting: then `O=C(c1csnn1)N1CCC2(CC1)CN(Cc1ccncc1)C2`, with 10 µM (active).
For `N[C@@H](CSC1c2ccccc2-c2ccccc21)C(=O)O`, the activity, negative = inhibition is -21.1% [at 11.4 µM].
On the same count and under the same terms, with `COc1cc2c(cc1O)[C@H]1Cc3ccc(OC)c(O)c3CN1CC2` the entry was “inactive”; with `C[C@]1(O)CC[C@H]2[C@@H]3[C@@H](O)CC4=CC(=O)CC[C@@]4(C)[C@H]3CC[C@]21C`, 14% [at 11.4 µM]; with `NC[C@@H](Cc1ccccc1)P(=O)(O)O`, 22.3% [at 11.4 µM].
Same read-out and setting: with `CC(C)[N+](C)(CCC(C(N)=O)(c1ccccc1)c1ccccc1)C(C)C` the figure was -15% [at 25.6 µM]; with `CNC(=O)OCC[N+](C)(C)C`, “inactive”.
For the compound `CNCCCc1ccccc1`, the activity, negative = inhibition entry was “inactive”.
The same measure, in the same setting: then `c1ccc(CN2CCN(Cc3ccc4c(c3)OCCO4)CC2)cc1`, with “inactive”.
`Cn1c(O)c(C(c2ccccn2)c2c(O)n(C)c(=S)[nH]c2=O)c(=O)[nH]c1=S`: the activity, negative = inhibition entry is “inactive”.
With `CCCCn1c(O)c(C(CC)=Nc2ccc(OC)cc2OC)c(=O)[nH]c1=O`, the AC50 is 14.1 µM (active).
`CCCCn1c(O)c(C(CC)=NCc2ccc(F)cc2)c(=O)[nH]c1=O`: the AC50 is 3.55 µM (active).
Turning to `O=NN(Cc1ccc(Cl)cc1)[C@@H](C(=O)O)c1ccccc1`, the activity, negative = inhibition was -22.5% [at 11.4 µM].
As for `CC1=C2[C@@H]3OC(=O)[C@@H](C)[C@@H]3CC[C@]2(C)C=CC1=O`, the activity, negative = inhibition result was “inactive”.
With `Cc1ccc(C(=O)C2C(=O)c3ccccc3C2=O)cc1`, the half-maximal activity concentration (AC50) was 2.24 µM (active).
`CN1CCc2cc(O)cc3c2[C@H]1Cc1ccc(O)c(O)c1-3`: the activity, negative = inhibition entry was “inactive”.
Same read-out and setting: then `c1cc(CN2CCCC3(CCNCC3)C2)ccn1`, with “inactive”; and `c1ccc(C[C@@H](c2ccccc2)N2CCCCC2)cc1`, with “inactive”; and `N[C@H](Cc1ccc(N(CCCl)CCCl)cc1)C(=O)O`, with “inactive”.
`O=C(O)c1ccccc1-c1c2cc(Br)c(=O)cc-2oc2[c]([Hg])c(O)c(Br)cc12`: the AC50 was 0.631 µM (active).
`CC1=NN(c2ccccc2)C(=O)[C@@H]1N=Nc1ccc([As](=O)(O)O)c(O)c1`: the AC50 was 3.16 µM (active).
Consider `C[N+]1([O-])[C@@H]2CC[C@H]1CC(OC(=O)[C@@H](CO)c1ccccc1)C2` (some centres not stated), for which the activity, negative = inhibition entry was “inactive”.
Still for that read-out and setting: with `S=P(C1CCCCC1)(C1CCCCC1)[C@H](c1cccnc1)N1CCCC1` the figure was -6.57% [at 11.4 µM].
In the case of `CC(C)[C@@]1(NC(=O)[C@@H]2C[C@H]3c4cccc5[nH]cc(c45)C[C@@H]3N(C)C2)O[C@]2(O)[C@H]3CCCN3C(=O)[C@H](Cc3ccccc3)N2C1=O`, the AC50 was 2.51 µM (active).
The same measure, in the same setting: with `CC(C)[C@@]1(NC(=O)[C@@H]2C[C@H]3c4cccc5[nH]cc(c45)C[C@@H]3N(C)C2)O[C@@]2(O)[C@H]3CCCN3C(=O)[C@H](Cc3ccccc3)N2C1=O` the figure was 2.51 µM (active) and 6.31 µM (active).
